Assay [1] deals with Plasmodium falciparum Sir2 (PF13_0152, Sir2A). Briefly: pfSir2 binders on small-molecule microarrays, primary screen, biochemical, small-molecule microarray, 635 nm fluorescence (AID 1098).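 Also: score merges spot fluorescence intensity with its signal-to-noise ratio.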 To be noted: small-molecule microarray binding, fluorescence 635 nm; higher = more signal.
A short description of assay [2]: small-molecule microarray binders of probe aDKK1, primary screen, biochemical, biotinylated probe, 635/667 nm fluorescence (AID 1099).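 Also: score merges 667nm spot fluorescence with signal to noise across triplicate slides.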 To be noted: higher = more signal.
Assay [3] can be described thus: small-molecule microarray binders of probe aCHRDL2, primary screen, biochemical, biotinylated probe, 635/667 nm fluorescence (AID 1100). The note with it: higher = more signal.
A short description of assay [4]: splicing luciferase reporter signal modulators, primary screen, spliceosome inhibition project, cell-based, HEK293, splice +/- reporter (AID 1101).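 Also: HEK293 cells carrying a splicing-competent luciferase reporter gene; test concentration not given here.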 To be noted: luminescence, 24 h, higher = more signal, called active from +8 up or from −8 down. On the technique in general: Reporter assays use an easily measured gene product as a stand-in for the process of interest.

The target of assay [5] is Fibroblast growth factor 10 (Homo sapiens) (UniProt O15520). Nature of the assay: FGF10 binders on small-molecule microarrays, primary screen, biochemical, small-molecule microarray, 635 nm fluorescence (AID 1102). The note with it: FGF10 binding, fluorescence 635 nm, higher = more signal.
Fibroblast growth factor 10 (Homo sapiens), sequence (O15520 whole entry, looked up): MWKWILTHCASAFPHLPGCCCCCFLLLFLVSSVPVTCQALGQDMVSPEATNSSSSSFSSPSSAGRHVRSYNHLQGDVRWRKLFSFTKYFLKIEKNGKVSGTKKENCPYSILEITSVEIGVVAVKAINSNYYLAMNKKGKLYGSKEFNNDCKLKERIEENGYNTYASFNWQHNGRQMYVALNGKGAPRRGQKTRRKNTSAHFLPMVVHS
Assay [6] deals with glycogen synthase kinase-3 (GSK3A per assay name; protocol says GSK3B). Nature of the assay: GSK3 binders on small-molecule microarrays, primary screen, biochemical, small-molecule microarray, 635 nm fluorescence, GSK3A (AID 1103). Also: the record names both GSK3A and GSK3B. To be noted: small-molecule microarray binding, fluorescence 635 nm; higher = more signal.
The target of assay [7] is Epidermal growth factor receptor (Homo sapiens) (UniProt P00533). Nature of the assay: EGFR binders on small-molecule microarrays, primary screen, biochemical, small-molecule microarray, 635 nm fluorescence (AID 1104).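 Also: score merges 667 nm emission intensity with spot signal to noise over triplicate slides.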 To be noted: EGFR binding, higher = more signal.
Epidermal growth factor receptor (Homo sapiens), sequence (P00533 whole entry, looked up): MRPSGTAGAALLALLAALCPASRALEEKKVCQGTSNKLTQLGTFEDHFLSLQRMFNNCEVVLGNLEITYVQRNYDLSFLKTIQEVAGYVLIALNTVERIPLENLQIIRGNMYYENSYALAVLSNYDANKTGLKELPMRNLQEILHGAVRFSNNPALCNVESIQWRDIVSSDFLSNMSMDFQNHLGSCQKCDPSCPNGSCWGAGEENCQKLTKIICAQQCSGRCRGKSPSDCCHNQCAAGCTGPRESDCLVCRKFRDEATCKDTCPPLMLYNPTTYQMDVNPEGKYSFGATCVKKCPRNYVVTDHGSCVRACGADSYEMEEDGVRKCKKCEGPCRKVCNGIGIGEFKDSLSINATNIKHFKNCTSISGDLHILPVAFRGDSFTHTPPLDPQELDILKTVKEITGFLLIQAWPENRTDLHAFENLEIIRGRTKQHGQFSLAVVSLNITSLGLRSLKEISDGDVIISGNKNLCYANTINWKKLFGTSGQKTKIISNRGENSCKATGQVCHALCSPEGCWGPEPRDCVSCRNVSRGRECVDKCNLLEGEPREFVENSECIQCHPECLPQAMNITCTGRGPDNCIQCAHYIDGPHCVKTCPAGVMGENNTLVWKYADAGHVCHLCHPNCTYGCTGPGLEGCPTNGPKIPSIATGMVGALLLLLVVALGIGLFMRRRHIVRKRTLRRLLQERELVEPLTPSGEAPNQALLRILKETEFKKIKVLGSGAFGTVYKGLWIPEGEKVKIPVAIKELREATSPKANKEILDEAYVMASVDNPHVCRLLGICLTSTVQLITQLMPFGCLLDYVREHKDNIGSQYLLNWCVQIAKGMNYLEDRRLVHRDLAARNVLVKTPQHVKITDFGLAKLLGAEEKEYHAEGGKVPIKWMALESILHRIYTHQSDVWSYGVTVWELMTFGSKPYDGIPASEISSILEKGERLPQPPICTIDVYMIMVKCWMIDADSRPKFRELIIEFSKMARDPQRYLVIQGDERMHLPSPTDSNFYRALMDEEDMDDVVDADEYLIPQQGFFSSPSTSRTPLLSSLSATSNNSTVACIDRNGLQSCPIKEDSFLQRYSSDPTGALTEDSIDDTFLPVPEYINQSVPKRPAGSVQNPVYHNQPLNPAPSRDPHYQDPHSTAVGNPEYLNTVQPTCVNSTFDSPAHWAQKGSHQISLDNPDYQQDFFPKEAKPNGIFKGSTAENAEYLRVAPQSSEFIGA
Assay [8] has as its target Follistatin-related protein 3 (Homo sapiens) (UniProt O95633). Nature of the assay: FSTL3 binders on small-molecule microarrays, primary screen, biochemical, small-molecule microarray, 635 nm fluorescence (AID 1105).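 Also: score merges emission near 667 nm and signal to noise per printed spot across three slides.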 To be noted: FSTL3 binding, higher = more signal.
The target in assay [9] is Dickkopf-related protein 1 (Homo sapiens) (UniProt O94907). Briefly: DKK1 binders on small-molecule microarrays, primary screen, biochemical, small-molecule microarray, 635 nm fluorescence scan (AID 1106).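 Also: score merges emission near 667 nm with signal to noise over three replicate slides.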 The note with it: DKK1 binding, higher = more signal.
Dickkopf-related protein 1 (Homo sapiens), sequence (O94907 whole entry, looked up): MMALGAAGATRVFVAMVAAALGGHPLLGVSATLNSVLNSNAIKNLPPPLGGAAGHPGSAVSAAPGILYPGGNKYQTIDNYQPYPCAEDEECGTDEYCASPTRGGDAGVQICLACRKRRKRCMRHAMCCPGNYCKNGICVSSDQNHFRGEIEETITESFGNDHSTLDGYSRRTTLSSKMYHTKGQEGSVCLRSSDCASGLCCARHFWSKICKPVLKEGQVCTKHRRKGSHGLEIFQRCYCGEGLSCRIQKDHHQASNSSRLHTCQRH
Assay [10] deals with Inhibin beta A chain (activin A). Briefly: INHBA (activin A) binders on microarrays, primary screen, biochemical, small-molecule microarray, 635 nm fluorescence scan (AID 1107).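 Also: mouse activin A protein probed at 4.33 µg/mL on printed slides; score merges bound-protein fluorescence near 667 nm with spot signal-to-noise.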 To be noted: small-molecule microarray binding, higher = more signal.
Assay [11] relates to Human papillomavirus type 1a protein E7 (residues 44-93). Briefly: HPV1a E7 fragment binders on microarrays, primary screen, biochemical, small-molecule microarray, residues 44-93, 635 nm fluorescence (AID 1108).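 Also: E7 fragment applied at 1 µg/mL in TBST for 1 h at 4 C; score combines spot fluorescence with its signal to noise ratio.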 The note with it: small-molecule microarray binding, fluorescence 635 nm; higher = more signal.
Assay [12] in a line: modulators of HCV replicon luciferase signal, primary screen, HCV replication inhibitor project, Huh7 cells, luciferase reporter (AID 1109).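 Also: huh7 hepatoma cells harbouring a luciferase neomycin HCV replicon reporter; luciferase luminescence as measure of HCV replicon replication; test concentration not given here.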 To be noted: 48 h, higher = more signal. A general note: Replicon systems follow genome replication, usually without infectious particles.
For assay [13], the target named is Left-right determination factor 2 (Homo sapiens) (UniProt O00292). Briefly: LEFTY2 binders on small-molecule microarrays, primary screen, biochemical, small-molecule microarray, 635 nm fluorescence scan (AID 1110). To be noted: LEFTY2 binding, higher = more signal.
Left-right determination factor 2 (Homo sapiens), sequence (O00292 whole entry, looked up): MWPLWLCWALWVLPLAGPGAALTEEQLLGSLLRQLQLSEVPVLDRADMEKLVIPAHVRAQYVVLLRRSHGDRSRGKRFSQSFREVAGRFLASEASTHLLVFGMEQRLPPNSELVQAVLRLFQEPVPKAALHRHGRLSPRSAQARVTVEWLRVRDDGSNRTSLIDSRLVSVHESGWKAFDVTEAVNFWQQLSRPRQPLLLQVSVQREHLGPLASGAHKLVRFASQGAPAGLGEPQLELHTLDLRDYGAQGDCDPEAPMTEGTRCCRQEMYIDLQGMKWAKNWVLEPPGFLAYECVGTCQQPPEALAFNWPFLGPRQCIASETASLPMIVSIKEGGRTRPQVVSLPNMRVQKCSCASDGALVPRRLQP
For assay [14], the target named is Calmodulin-1 (Homo sapiens) (UniProt P0DP23). Briefly: CALM1 binders on microarrays, EGTA buffer, profiling panel, biochemical, small-molecule microarray, Cy5-labelled CALM1 (AID 1111).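 Also: labelled calmodulin applied in Tris saline Tween buffer holding calcium plus EGTA and DTT.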 The note with it: Cy5-CALM1 binding fluorescence, higher = more signal.
The target is the same in assay [15]. Briefly: calcium-bound CALM1 binders on microarrays, profiling panel, artefact control for SMM control-protein annotation, biochemical, small-molecule microarray, Cy5-labelled CALM1, plus calcium (AID 1112).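 Also: score merges spot fluorescence with signal to noise from triplicate slides.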 The note with it: Cy5-CALM1 binding fluorescence, higher = more signal.
The nature of assay [16]: small-molecule microarray binders of probe aWnt5a, primary screen, biochemical, biotinylated probe, 635/667 nm fluorescence (AID 1113).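 Also: score merges 667 nm fluorescence intensity with signal-to-noise per printed feature.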 To be noted: higher = more signal.
Assay [17] in a line: small-molecule microarray binders of probe aShh, primary screen, biochemical, biotinylated probe, 635/667 nm fluorescence (AID 1114).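 Also: probe is biotin-labelled aShh protein from a stem cell growth factor screen; measures binding of labelled protein to compounds printed on the slide; score merges feature fluorescence at 667 nm with signal-to-noise.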 To be noted: higher = more signal.
A short description of assay [18]: small-molecule microarray binders of probe aNog, primary screen, biochemical, biotinylated probe, 635/667 nm fluorescence (AID 1115).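 Also: probe is biotinylated aNog protein used at 0.15 µg/mL for 1 h at 4 C; z-score combines 667 nm fluorescence of each spot with its signal to noise.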 The note with it: higher = more signal.
In assay [19] the target is Torsin-1A-interacting protein 1 (Homo sapiens) (UniProt Q5JTV8). Briefly: LAP1 binders from COS7 cell lysate, primary screen, small-molecule microarray, 635/667 nm fluorescence (AID 1116). The note with it: COS7-hLAP1 lysate binding, 635 nm fluorescence, higher = more signal.
Torsin-1A-interacting protein 1 (Homo sapiens), sequence (Q5JTV8 whole entry, looked up): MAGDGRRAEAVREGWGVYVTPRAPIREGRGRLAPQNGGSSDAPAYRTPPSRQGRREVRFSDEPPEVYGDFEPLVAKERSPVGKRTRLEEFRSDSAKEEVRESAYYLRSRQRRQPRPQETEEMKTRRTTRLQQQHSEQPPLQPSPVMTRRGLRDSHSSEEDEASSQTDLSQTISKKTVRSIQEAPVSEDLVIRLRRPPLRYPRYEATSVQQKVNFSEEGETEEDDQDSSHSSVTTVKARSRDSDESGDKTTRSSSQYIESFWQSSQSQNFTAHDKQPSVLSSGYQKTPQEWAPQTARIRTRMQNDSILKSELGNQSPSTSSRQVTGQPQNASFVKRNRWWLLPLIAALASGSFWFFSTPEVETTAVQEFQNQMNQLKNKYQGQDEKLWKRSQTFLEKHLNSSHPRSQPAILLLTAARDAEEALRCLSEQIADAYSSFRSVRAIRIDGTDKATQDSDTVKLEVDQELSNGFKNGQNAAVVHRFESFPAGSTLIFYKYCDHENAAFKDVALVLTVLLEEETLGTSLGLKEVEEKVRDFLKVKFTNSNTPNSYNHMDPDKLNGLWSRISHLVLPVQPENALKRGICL
Assay [20] deals with Alpha-bungarotoxin (Bungarus multicinctus) (UniProt P60615). Briefly: alpha-bungarotoxin binders on microarray, profiling panel, artefact control for SMM control protein annotation, biochemical, small-molecule microarray, Alexa647 label, 635/667 nm fluorescence (AID 1117). To be noted: alpha-BTX-A647 binding fluorescence, higher = more signal.
Alpha-bungarotoxin (Bungarus multicinctus), sequence (P60615 whole entry, looked up): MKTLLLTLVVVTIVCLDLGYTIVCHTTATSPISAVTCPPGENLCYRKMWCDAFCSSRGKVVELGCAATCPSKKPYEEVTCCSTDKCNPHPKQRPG

Activity calls are given as the source filed them.

Follistatin-related protein 3 (Homo sapiens), sequence (O95633 whole entry, looked up): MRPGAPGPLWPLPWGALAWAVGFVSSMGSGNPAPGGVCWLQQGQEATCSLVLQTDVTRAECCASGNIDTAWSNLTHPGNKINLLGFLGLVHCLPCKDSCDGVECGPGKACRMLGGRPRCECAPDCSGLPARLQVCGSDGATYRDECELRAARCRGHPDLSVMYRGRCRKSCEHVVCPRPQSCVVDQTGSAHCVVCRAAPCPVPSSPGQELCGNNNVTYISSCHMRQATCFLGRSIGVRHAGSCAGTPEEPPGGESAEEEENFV

For `COCCCNC(=O)[C@@]1(Cc2ccccc2)N=C(c2ccc(OCCCO)cc2)O[C@H]1c1ccccc1CN=[N+]=[N-]`, the composite z-score in assay [1] is 0.47; in [2], 1.09; in [3], 1.32; in [5], 0.807; in [6] it was 1.28; in assay [7], -0.105. In addition, the composite z-score was 0.859 in [8]; -0.172 in assay [9]; 0.384 in assay [10]; 0.596 in assay [11]; 0.0508 in assay [13]; 2.14 in [14]. Further, the composite z-score came out at 0.451 in assay [15]; 0.0445 in [16]; 0.496 in assay [17]; 1.36 in assay [18]; 2.35 in assay [19]; 2.23 in assay [20]. Moreover, the z-score was -0.469 (inactive) in assay [4] and -2.86 in assay [12].

Turning to `COc1ccc(C#Cc2ccc3c(c2)[C@]2(C(=O)N3)[C@H](c3ccc(O)cc3)N3[C@H](c4ccccc4)[C@H](c4ccccc4)OC(=O)[C@H]3[C@@H]2C(=O)N2CCc3cc(OC)c(OC)cc3C2)cc1`, the composite z-score in assay [1] is 1.46; in [2], -0.157; in assay [3], -0.208; in assay [5] it was 0.768; in [6] it was 1.26; in assay [7], 0.469. Also, the composite z-score was 0.853 in assay [8]; 0.31 in [9]; 0.155 in assay [10]; 1.36 in [11]; 0.406 in assay [13]; 1.02 in [14]. Besides, the composite z-score is 0.745 in [15]; -0.0643 in [16]; -0.161 in assay [17]; -0.0503 in assay [18]; 0.7 in assay [19]; 1.67 in [20]. Besides, the z-score in [4] was 1.34 (inactive); in assay [12], -1.11.

As for `[N-]=[N+]=Nc1ccccc1C[C@]1(C(=O)NCc2ccccc2)N=C(c2ccc(OCCCO)cc2)O[C@H]1c1ccccc1N=[N+]=[N-]`, the composite z-score in assay [1] stood at 1.04; in assay [2], 0.236; in assay [3], 0.778; in assay [5], 1.31; in assay [6], 0.34; in assay [7], 0.291. Besides, the composite z-score in assay [8] was 0.646; in [9], -0.245; in assay [10] it was 1.11; in [11] it was 1.42; in assay [13], -0.366; in assay [14], 1.99. The composite z-score in assay [15] was 0.177; in [16], 0.164; in [17], 0.149; in [18] it was -0.237; in [19], 1.02; in assay [20] it was 1.48. For the same compound, the z-score in assay [4] was 0.716 (inactive); in assay [12], -2.34.

On to `[N-]=[N+]=NCc1ccccc1C[C@@]1(C(=O)NCC(O)CO)N=C(c2ccc(OCCCO)cc2)O[C@@H]1c1ccccc1` (stereo not given in full), for which the composite z-score in assay [1] was 0.048; in assay [2] it was 1.15; in assay [3] it was 1.22; in [5], -0.181; in assay [6] it was -0.538; in assay [7] it was -0.455. Also, the composite z-score was -1.3 in assay [8]; -1.58 in assay [9]; 0.377 in [10]; 1.03 in assay [11]; -1.38 in [13]; 0.899 in assay [14]. Also, the composite z-score in assay [15] is 1.25; in assay [16] it was -0.0285; in [17], 0.156; in assay [18], 0.723; in assay [19], 1.01; in assay [20], 0.183. For the same compound, the z-score in assay [4] was -0.195 (inactive); in [12], -1.41.

For `COC(=O)C[C@H]1O[C@@H](CCc2ccccc2)[C@@H](C)[C@@H]1[Si](C)(C)c1ccc(OC)cc1`, the composite z-score was -1.04 in [1]; -0.0884 in [2]; -0.149 in [3]; -0.587 in assay [5]; -1.04 in assay [6]; 0.239 in assay [7]. In addition, the composite z-score was -0.232 in [8]; 0.149 in assay [9]; 0.0026 in assay [10]; -0.504 in [11]; -0.0374 in [13]; -0.606 in assay [14]. The composite z-score was 0.125 in [15]; -0.232 in assay [16]; -0.439 in assay [17]; -0.266 in assay [18]; -0.562 in [19]; -0.763 in [20]. Further, the z-score in assay [4] was 0.0234 (inactive); in [12], -0.638.

`CCCC=C(CCC)[C@@H](NC(=O)OCC(C)C)c1ccccc1`: the composite z-score is 0.32 in assay [1]; 0.907 in assay [2]; 1.34 in assay [3]; 0.497 in assay [5]; 0.659 in assay [6]; 0.111 in assay [7]. For the same compound, the composite z-score in [8] was 0.663; in [9], -0.0115; in [10], 0.622; in [11], 0.861; in [13], -0.0453; in assay [14], 1.65. The composite z-score in assay [15] worked out at 0.438; in assay [16] it was 0.806; in assay [17], 0.717; in assay [18], 1.99; in assay [19], 0.226; in assay [20], 0.703. In addition, the figures for the z-score in assay [4] and in [12] were -1.82 (inactive) and -1.18, respectively.

The record behind these values is PubChem BioAssay.
